# Test results reported in the supplement of paper PMC10849652.
# The full data set covers some 8,800 targets. This sample favours those with a hit. About 0.5% of all pairs of compound and target were hits. Unmarked numbers belong to inactive results.
# Tests used:
# Assay in all cases: log2 fold change, soluble protein after heating vs DMSO (PISA); higher = thermal stabilisation; K562 lysate, 10 uM; active = over 0.2 and 3.5 SD of the protein, either way, in both replicates (recomputed)
# [1] = compound: NCC(=O)Nc1ccc(-n2nc(C(F)(F)F)cc2-c2ccc3c(ccc4ccccc43)c2)cc1
# Method in brief: (§1)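 Thermal stability, expressed as log-two fold change relative to solvent controls, is given from duplicates. Crude K562 extract in PBS pH 7.4 with 1 mM MgCl2, at 1 mg/mL protein, was treated with 10 μM compound for 30 min and heated in aliquots for 3 min across 48°C-58°C. After pooling, adjustment to 0.5% NP-40 at 4°C and centrifugation at 21,000xg for 90 min, supernatant protein was measured by TMTpro 16plex LC-MS/MS with channel sums equalised.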
# vorinostat = compound: O=C(CCCCCCC(=O)Nc1ccccc1)NO [vorinostat]
# Method in brief: as §1
# silmitasertib = compound: O=C(O)c1ccc2c(c1)nc(Nc1cccc(Cl)c1)c1ccncc12 [silmitasertib]
# Method in brief: as §1
# [2] = compound: O=C1NC(=O)C(c2cnc3ccccn23)=C1c1cn2c3c(cc(F)cc13)CN(C(=O)N1CCCCC1)CC2
# Method in brief: as §1
# entospletinib = compound: c1cn2cc(-c3ccc4cn[nH]c4c3)nc(Nc3ccc(N4CCOCC4)cc3)c2n1 [entospletinib]
# Method in brief: as §1
# Chain of UniProt Q9BXL7 (Q9BXL7 whole entry, looked up): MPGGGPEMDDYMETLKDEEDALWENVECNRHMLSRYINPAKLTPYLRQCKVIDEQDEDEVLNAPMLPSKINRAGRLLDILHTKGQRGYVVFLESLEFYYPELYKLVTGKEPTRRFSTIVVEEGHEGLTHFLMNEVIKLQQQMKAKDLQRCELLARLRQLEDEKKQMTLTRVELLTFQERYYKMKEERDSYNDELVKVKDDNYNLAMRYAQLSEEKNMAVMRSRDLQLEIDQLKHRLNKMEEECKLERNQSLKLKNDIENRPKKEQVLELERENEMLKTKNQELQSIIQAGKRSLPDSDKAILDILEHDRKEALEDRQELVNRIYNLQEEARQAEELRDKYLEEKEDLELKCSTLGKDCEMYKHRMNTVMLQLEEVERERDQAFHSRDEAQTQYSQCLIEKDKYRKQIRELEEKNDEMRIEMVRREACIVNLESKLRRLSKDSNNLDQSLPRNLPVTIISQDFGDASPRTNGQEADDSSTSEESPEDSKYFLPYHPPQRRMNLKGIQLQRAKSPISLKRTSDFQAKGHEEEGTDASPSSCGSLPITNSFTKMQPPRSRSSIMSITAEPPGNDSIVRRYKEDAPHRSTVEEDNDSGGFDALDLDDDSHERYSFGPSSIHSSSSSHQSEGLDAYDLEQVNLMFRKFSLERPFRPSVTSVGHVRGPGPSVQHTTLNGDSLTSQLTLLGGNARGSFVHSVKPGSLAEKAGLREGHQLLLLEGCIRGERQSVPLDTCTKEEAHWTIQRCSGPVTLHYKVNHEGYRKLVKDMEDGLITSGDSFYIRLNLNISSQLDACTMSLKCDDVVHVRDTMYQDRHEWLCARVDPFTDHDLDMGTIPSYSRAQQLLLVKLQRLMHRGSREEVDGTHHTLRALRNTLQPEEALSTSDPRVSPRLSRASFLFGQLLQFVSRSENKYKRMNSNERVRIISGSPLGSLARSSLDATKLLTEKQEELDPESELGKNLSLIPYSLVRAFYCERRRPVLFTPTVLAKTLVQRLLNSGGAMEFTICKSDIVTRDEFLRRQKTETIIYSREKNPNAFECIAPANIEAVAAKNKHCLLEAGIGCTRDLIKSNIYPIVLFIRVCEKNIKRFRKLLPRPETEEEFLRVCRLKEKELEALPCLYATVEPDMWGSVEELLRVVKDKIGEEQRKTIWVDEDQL
# Chain of UniProt Q86WA6 (Q86WA6 whole entry, looked up): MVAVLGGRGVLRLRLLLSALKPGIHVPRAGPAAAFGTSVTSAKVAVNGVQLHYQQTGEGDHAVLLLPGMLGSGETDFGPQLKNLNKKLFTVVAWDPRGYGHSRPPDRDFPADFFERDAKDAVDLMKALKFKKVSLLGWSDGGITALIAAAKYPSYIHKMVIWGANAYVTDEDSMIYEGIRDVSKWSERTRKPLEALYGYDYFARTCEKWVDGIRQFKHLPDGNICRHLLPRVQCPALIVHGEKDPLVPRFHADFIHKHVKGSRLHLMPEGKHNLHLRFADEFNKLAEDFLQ
# Chain of UniProt Q13554 (Q13554 whole entry, looked up): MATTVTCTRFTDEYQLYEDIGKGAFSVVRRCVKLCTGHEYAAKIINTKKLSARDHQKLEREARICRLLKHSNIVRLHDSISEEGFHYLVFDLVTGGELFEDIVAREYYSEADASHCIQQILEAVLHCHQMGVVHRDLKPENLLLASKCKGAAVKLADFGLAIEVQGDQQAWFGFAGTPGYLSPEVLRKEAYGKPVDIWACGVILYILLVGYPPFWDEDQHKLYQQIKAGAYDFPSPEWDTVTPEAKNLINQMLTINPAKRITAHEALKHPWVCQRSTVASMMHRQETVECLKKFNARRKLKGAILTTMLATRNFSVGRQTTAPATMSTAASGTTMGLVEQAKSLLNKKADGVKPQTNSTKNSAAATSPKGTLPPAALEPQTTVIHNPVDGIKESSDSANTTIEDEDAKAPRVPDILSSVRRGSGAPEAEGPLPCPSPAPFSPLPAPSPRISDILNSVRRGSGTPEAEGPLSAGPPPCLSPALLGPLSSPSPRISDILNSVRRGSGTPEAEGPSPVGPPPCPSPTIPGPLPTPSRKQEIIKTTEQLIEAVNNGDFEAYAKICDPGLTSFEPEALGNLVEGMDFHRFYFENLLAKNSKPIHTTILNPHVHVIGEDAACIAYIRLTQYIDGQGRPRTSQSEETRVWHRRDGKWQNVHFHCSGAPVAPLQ
# Chain of UniProt O75143 (O75143 whole entry, looked up): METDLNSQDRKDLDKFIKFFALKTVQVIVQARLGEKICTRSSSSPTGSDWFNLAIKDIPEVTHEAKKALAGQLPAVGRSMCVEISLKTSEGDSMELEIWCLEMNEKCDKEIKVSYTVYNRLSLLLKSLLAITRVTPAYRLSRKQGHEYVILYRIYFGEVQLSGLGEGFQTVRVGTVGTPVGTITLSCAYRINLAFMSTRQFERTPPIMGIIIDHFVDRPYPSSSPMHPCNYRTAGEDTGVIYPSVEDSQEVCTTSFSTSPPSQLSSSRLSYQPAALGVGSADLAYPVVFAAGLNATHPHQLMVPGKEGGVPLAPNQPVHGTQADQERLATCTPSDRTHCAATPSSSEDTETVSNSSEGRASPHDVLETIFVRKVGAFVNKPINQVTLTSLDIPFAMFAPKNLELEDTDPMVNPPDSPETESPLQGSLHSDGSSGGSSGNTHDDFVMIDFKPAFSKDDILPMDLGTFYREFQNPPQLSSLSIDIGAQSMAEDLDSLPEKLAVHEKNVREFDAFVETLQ
# Chain of UniProt O75081 (O75081 whole entry, looked up): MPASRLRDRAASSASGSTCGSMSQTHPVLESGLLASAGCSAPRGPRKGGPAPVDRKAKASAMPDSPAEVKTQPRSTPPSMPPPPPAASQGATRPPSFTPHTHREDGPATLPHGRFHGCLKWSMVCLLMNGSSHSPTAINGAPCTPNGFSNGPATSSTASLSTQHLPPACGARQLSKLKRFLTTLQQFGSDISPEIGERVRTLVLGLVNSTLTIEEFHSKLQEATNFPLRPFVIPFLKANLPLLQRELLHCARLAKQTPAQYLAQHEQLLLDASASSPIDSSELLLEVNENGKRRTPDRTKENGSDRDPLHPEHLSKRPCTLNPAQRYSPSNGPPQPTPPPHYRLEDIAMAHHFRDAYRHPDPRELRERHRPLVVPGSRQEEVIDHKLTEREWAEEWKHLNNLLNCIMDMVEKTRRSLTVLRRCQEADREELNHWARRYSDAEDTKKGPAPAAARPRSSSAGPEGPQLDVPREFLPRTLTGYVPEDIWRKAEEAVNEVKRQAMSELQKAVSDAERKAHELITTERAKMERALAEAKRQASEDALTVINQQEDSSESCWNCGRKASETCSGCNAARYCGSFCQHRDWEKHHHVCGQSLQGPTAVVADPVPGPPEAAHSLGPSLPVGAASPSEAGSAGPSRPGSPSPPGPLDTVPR
# Chain of UniProt P15056 (P15056 whole entry, looked up): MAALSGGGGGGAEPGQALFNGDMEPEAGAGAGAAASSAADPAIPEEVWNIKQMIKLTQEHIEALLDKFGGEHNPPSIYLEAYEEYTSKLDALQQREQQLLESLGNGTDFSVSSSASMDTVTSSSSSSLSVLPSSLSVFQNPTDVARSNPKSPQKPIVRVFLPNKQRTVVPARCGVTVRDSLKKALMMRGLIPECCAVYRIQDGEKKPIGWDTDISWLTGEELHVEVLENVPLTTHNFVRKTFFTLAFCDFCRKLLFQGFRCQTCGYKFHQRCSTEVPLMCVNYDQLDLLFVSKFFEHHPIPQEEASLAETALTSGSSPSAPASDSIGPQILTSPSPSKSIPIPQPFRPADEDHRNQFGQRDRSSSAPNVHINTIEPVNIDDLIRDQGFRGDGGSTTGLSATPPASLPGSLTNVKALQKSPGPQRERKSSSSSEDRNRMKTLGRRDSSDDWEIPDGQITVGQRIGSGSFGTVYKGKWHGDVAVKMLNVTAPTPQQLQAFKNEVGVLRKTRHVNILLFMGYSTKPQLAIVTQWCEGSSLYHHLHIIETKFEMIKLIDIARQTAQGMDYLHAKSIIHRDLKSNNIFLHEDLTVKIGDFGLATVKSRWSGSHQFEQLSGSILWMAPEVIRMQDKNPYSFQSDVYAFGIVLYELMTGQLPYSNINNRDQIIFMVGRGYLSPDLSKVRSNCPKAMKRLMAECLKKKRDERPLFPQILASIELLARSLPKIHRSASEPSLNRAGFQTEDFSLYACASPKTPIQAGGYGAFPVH
# Chain of UniProt Q9NXV6 (Q9NXV6 whole entry, looked up): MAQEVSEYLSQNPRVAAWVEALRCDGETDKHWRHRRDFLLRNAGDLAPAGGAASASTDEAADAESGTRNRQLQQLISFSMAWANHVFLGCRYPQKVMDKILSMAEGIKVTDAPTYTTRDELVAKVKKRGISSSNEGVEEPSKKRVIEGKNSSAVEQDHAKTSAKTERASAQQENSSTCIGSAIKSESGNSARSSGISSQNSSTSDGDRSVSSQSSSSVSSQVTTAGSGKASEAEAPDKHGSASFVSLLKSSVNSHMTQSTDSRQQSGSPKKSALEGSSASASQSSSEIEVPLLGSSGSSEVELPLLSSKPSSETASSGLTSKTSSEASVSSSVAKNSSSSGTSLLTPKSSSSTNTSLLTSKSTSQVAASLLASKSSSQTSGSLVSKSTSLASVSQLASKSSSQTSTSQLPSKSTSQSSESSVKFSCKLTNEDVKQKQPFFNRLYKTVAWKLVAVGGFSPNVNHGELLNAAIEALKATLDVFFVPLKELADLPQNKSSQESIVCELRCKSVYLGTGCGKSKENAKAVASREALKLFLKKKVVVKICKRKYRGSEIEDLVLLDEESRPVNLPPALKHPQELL
# Chain of UniProt P33681 (P33681 whole entry, looked up): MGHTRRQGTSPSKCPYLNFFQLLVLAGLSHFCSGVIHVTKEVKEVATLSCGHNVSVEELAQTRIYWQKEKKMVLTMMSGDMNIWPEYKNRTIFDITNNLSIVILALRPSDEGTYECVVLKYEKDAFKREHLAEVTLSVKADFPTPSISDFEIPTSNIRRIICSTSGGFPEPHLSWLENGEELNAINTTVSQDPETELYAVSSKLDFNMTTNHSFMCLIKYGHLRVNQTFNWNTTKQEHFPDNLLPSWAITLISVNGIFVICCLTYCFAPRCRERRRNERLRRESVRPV
# Chain of UniProt Q9H3K6 (Q9H3K6 whole entry, looked up): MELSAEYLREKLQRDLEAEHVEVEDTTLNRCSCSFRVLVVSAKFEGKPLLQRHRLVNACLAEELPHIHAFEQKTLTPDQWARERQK
Target,log2 fold change [1],log2 fold change (vorinostat),log2 fold change (silmitasertib),log2 fold change [2],log2 fold change (entospletinib)
CASC4 (UniProt Q6P4E1),-0.034,0.02,0.019,0.025,-0.029
CAMK2G isoform 8 (UniProt Q13555),-0.044,-0.208,0.087,0.084,0.004
ATF7IP2 (UniProt Q5U623),0.066,0.027,0.002,-0.048,
CCPG1 isoform 5 (UniProt Q9ULG6),-0.022,0.043,-0.012,-0.025,0
CCNC (UniProt P24863),0.159,-0.001,0.338,-0.092,0.029
BLM (UniProt P54132),0.03,-0.056,0.044,0.003,-0.002
CDK8 (UniProt P49336),-0.008,-0.057,0.226,-0.053,
BCKDK (UniProt O14874),-0.01,0.025,0.052,-0.271 (active),-0.053
CHD9 (UniProt Q3L8U1),-0.018,-0.111,0.075,-0.012,
CHCHD1 (UniProt Q96BP2),0.131,0.055,-0.039,-0.014,-0.081
AURKAIP1 (UniProt Q9NWT8),0.073,0.08,-0.01,0.071,-0.081
CDC40 (UniProt O60508),0.029,0.08,0.015,0.005,0.014
C3orf33 (UniProt Q6P1S2),-0.085,-0.118,-0.137,0.023,
AVEN (UniProt Q9NQS1),-0.146,-0.738 (active),-0.009,0.092,-0.161
CD63 (UniProt P08962),-0.1,0.123,-0.039,-0.173,0.077
BRD3 (UniProt Q15059),0.052,-0.117,-0.146,0.021,-0.018
ATP13A1 (UniProt Q9HD20),-0.009,-0.094,0.03,-0.02,-0.03
CDKN2AIP (UniProt Q9NXV6),-0.005,0.072,-0.037,-0.022,0.013
CDC42BPA isoform 6 (UniProt Q5VT25),-0.008,-0.224 (active),0.018,0.001,0
ATG13 isoform 2 (UniProt O75143),0.01,0.051,-0.01,0.024,-0.008
CALM2 (UniProt P0DP24),0.008,-0.027,0.064,-0.121,-0.048
CD80 (UniProt P33681),0.018,-0.028,-0.067,-0.066,-0.162
BCORL1 isoform 3 (UniProt Q5H9F3),0.177,-0.004,-0.093,0.213,-0.018
CAPNS1 (UniProt K7ES78),-0.234,-0.011,-0.037,0.141,
CHD1L (UniProt Q86WJ1),0.01,-0.277 (active),0.015,0.164,0.046
CARD9 (UniProt Q9H257),0.008,-0.217 (active),0.011,0.014,-0.038
CCNH (UniProt P51946),0.028,-0.43 (active),0.02,-0.07,0.02

Target,log2 fold change [1],log2 fold change (vorinostat),log2 fold change (silmitasertib),log2 fold change [2],log2 fold change (entospletinib)
BRAT1 (UniProt Q6PJG6),0.015,-0.32 (active),-0.002,-0.013,0.004
CAPNS1 (UniProt P04632),-0.08,0.07,-0.007,-0.039,0.033
BCAR1 isoform 6 (UniProt P56945),0.056,-0.032,0.002,-0.004,-0.083
CARD11 (UniProt Q9BXL7),-0.113,-0.406 (active),0.001,0.004,-0.031
BPHL (UniProt Q86WA6),-0.093,0.143,0.049,-0.006,0.028
CBFA2T3 (UniProt O75081),-0.004,-0.4 (active),0.009,-0.019,-0.012
CCP110 (UniProt O43303),-0.033,-0.102,-0.131,-0.124,0.045
CANX (UniProt D6RHJ3),0.012,,,,
C18orf25 (UniProt Q96B23),0.03,0.089,-0.147,-0.034,0.036
AURKA (UniProt O14965),-0.008,-0.236,0.135,0.1,0.167
CAMK2B (UniProt Q13554),0.014,-0.133,-0.017,0.056,-0.02
CAD (UniProt P27708),0.012,-0.067,0.026,0.008,0
BOLA2 (UniProt Q9H3K6),-0.085,0.1,0.039,-0.039,-0.015
ATG10 (UniProt Q9H0Y0),-0.032,-0.242 (active),0.049,-0.023,0.034
ATXN2 (UniProt F8WB05),0.013,0.011,0.271,0.115,-0.016
CDK5RAP2 (UniProt Q96SN8),0.042,-0.156,0,0.026,-0.042
CCNB2 (UniProt O95067),0.01,-0.115,-0.079,-0.08,0.044
C15orf41 (UniProt Q9Y2V0),-0.124,-0.362 (active),-0.011,-0.012,0.04
CHAF1A (UniProt Q13111),0.004,-0.402 (active),-0.004,0.004,-0.082
BUB1B isoform 3 (UniProt O60566),0.004,-0.376 (active),0.015,0.006,0.013
BAHCC1 (UniProt Q9P281),0.009,-0.082,-0.086,-0.158,-0.069
BRAF (UniProt P15056),-0.001,-0.339,0.061,-0.008,0.037
C16orf70 (UniProt Q9BSU1),-0.013,-0.382 (active),0.019,-0.015,-0.104
CHCHD2 (UniProt Q9Y6H1),-0.022,-0.301 (active),0.044,-0.017,-0.06
CDK5RAP3 isoform 4 (UniProt Q96JB5),0.046,0.026,0.068,0,0.012
C1orf131 isoform 5 (UniProt Q8NDD1),0.059,-0.445 (active),-0.025,0.039,-0.013
CDC42EP4 (UniProt Q9H3Q1),0,0.018,-0.074,0.021,0.051
